Data from PubChem BioAssay.
Active and inactive are the calls of the source.

Experiments:
[1] = system: Plasmodium falciparum Sir2 (PF13_0152, Sir2A); assay: Plasmodium falciparum Sir2A binding compounds – biochemical, small-molecule microarray, 635 nm fluorescence, primary screen (AID 1098); settings: fluorescence 635 nm, higher = more signal;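 also: score merges spot fluorescence intensity with its signal-to-noise ratio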
[2] = probe aDKK1 binding to arrayed compounds – biochemical, biotinylated probe, 635/667 nm fluorescence, primary screen (AID 1099); settings: small-molecule microarray, higher = more signal;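 also: score merges 667nm spot fluorescence with signal to noise across triplicate slides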
[3] = probe aCHRDL2 binding to arrayed compounds – biochemical, biotinylated probe, 635/667 nm fluorescence, primary screen (AID 1100); settings: small-molecule microarray, higher = more signal
[4] = change in splice reporter luminescence, either direction, cell-based, HEK293, spliceosome inhibition project, primary screen (AID 1101); settings: HEK293 splicing luciferase reporter, 24 h, higher = more signal, called active from +8 up or from −8 down;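 also: HEK293 cells carrying a splicing-competent luciferase reporter gene; test concentration not given here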
[5] = target: Fibroblast growth factor 10 (Homo sapiens) (UniProt O15520); assay: compounds binding fibroblast growth factor 10 – biochemical, small-molecule microarray, 635 nm fluorescence, primary screen (AID 1102); settings: FGF10 binding, fluorescence 635 nm, higher = more signal
[6] = system: glycogen synthase kinase-3 (GSK3A per assay name; protocol says GSK3B); assay: compounds binding glycogen synthase kinase-3 – biochemical, small-molecule microarray, 635 nm fluorescence, GSK3A, primary screen (AID 1103); settings: fluorescence 635 nm, higher = more signal; also: the record names both GSK3A and GSK3B
[7] = target: Epidermal growth factor receptor (Homo sapiens) (UniProt P00533); assay: compounds binding epidermal growth factor receptor – biochemical, small-molecule microarray, 635 nm fluorescence, primary screen (AID 1104); settings: EGFR binding, higher = more signal;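 also: score merges 667 nm emission intensity with spot signal to noise over triplicate slides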
[8] = target: Follistatin-related protein 3 (Homo sapiens) (UniProt O95633); assay: compounds binding follistatin-related protein 3 – biochemical, small-molecule microarray, 635 nm fluorescence, primary screen (AID 1105); settings: FSTL3 binding, higher = more signal;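 also: score merges emission near 667 nm and signal to noise per printed spot across three slides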
[9] = target: Dickkopf-related protein 1 (Homo sapiens) (UniProt O94907); assay: small molecules binding DKK1 protein – biochemical, small-molecule microarray, 635 nm fluorescence scan, primary screen (AID 1106); settings: higher = more signal;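 also: score merges emission near 667 nm with signal to noise over three replicate slides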
[10] = system: Inhibin beta A chain (activin A); assay: small molecules binding activin A – biochemical, small-molecule microarray, 635 nm fluorescence scan, primary screen (AID 1107); settings: INHBA, higher = more signal;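 also: mouse activin A protein probed at 4.33 µg/mL on printed slides; score merges bound-protein fluorescence near 667 nm with spot signal-to-noise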
[11] = system: Human papillomavirus type 1a protein E7 (residues 44-93); assay: small molecules binding HPV E7 44-93 – biochemical, small-molecule microarray, residues 44-93, 635 nm fluorescence, primary screen (AID 1108); settings: fluorescence 635 nm, higher = more signal;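 also: E7 fragment applied at 1 µg/mL in TBST for 1 h at 4 C; score combines spot fluorescence with its signal to noise ratio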
[12] = hepatitis C replication reporter changes, two-sided – Huh7 cells, luciferase reporter, HCV replication inhibitor project, primary screen (AID 1109); settings: Huh7 HCV replicon luciferase reporter, 48 h; higher = more signal;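 also: huh7 hepatoma cells harbouring a luciferase neomycin HCV replicon reporter; luciferase luminescence as measure of HCV replicon replication; test concentration not given here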
[13] = target: Left-right determination factor 2 (Homo sapiens) (UniProt O00292); assay: small molecules binding LEFTY2 protein – biochemical, small-molecule microarray, 635 nm fluorescence scan, primary screen (AID 1110); settings: higher = more signal
[14] = target: Calmodulin-1 (Homo sapiens) (UniProt P0DP23); assay: small molecules binding calmodulin-1 with EGTA – biochemical, small-molecule microarray, Cy5-labelled CALM1, profiling panel (AID 1111); settings: Cy5-CALM1 binding fluorescence, higher = more signal;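 also: labelled calmodulin applied in Tris saline Tween buffer holding calcium plus EGTA and DTT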
[15] = target: Calmodulin-1 (Homo sapiens) (UniProt P0DP23); assay: small molecules binding Ca-loaded calmodulin-1 – biochemical, small-molecule microarray, Cy5-labelled CALM1, plus calcium, artefact control for SMM control-protein annotation, profiling panel (AID 1112); settings: Cy5-CALM1 binding fluorescence, higher = more signal;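 also: score merges spot fluorescence with signal to noise from triplicate slides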
[16] = probe aWnt5a binding to arrayed compounds – biochemical, biotinylated probe, 635/667 nm fluorescence, primary screen (AID 1113); settings: small-molecule microarray, higher = more signal;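 also: score merges 667 nm fluorescence intensity with signal-to-noise per printed feature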
[17] = probe aShh binding to arrayed compounds – biochemical, biotinylated probe, 635/667 nm fluorescence, primary screen (AID 1114); settings: small-molecule microarray, higher = more signal;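 also: probe is biotin-labelled aShh protein from a stem cell growth factor screen; measures binding of labelled protein to compounds printed on the slide; score merges feature fluorescence at 667 nm with signal-to-noise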
[18] = probe aNog binding to arrayed compounds – biochemical, biotinylated probe, 635/667 nm fluorescence, primary screen (AID 1115); settings: small-molecule microarray, higher = more signal;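 also: probe is biotinylated aNog protein used at 0.15 µg/mL for 1 h at 4 C; z-score combines 667 nm fluorescence of each spot with its signal to noise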
[19] = target: Torsin-1A-interacting protein 1 (Homo sapiens) (UniProt Q5JTV8); assay: compound microarray binding of lysate hLAP1 – cell lysate, small-molecule microarray, COS7 lysate, 635/667 nm fluorescence, primary screen (AID 1116); settings: 635 nm fluorescence, higher = more signal
[20] = target: Alpha-bungarotoxin (Bungarus multicinctus) (UniProt P60615); assay: compounds binding labelled alpha-BTX control protein – biochemical, small-molecule microarray, Alexa647 label, 635/667 nm fluorescence, artefact control for SMM control protein annotation, profiling panel (AID 1117); settings: alpha-BTX-A647 binding fluorescence, higher = more signal
Alpha-bungarotoxin (Bungarus multicinctus), sequence (P60615 whole entry, looked up): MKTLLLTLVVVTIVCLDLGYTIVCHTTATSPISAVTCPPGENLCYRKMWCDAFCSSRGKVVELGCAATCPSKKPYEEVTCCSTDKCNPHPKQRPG

Dickkopf-related protein 1 (Homo sapiens), sequence (O94907 whole entry, looked up): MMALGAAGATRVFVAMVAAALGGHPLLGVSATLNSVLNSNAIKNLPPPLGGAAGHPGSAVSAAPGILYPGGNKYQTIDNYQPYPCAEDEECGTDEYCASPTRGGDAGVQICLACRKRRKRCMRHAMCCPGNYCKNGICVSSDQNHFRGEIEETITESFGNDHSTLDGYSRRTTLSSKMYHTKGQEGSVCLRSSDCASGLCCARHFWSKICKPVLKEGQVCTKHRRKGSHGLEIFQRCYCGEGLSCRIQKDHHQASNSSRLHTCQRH
Left-right determination factor 2 (Homo sapiens), sequence (O00292 whole entry, looked up): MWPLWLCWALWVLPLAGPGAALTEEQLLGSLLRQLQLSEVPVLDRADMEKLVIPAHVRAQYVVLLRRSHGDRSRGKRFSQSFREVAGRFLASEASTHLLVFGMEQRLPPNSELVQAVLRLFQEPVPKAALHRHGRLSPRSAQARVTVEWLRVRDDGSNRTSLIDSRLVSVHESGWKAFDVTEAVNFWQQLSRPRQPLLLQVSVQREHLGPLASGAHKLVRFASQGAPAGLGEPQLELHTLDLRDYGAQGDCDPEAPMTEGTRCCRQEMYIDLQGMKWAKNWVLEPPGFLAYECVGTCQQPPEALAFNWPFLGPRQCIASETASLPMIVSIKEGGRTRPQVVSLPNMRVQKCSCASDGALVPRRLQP
Fibroblast growth factor 10 (Homo sapiens), sequence (O15520 whole entry, looked up): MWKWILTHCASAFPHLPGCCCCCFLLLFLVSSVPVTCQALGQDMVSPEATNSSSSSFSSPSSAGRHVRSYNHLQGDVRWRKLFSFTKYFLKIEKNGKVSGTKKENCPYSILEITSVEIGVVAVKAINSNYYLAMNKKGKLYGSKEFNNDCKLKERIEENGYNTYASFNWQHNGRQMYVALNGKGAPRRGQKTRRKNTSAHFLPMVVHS
Epidermal growth factor receptor (Homo sapiens), sequence (P00533 whole entry, looked up): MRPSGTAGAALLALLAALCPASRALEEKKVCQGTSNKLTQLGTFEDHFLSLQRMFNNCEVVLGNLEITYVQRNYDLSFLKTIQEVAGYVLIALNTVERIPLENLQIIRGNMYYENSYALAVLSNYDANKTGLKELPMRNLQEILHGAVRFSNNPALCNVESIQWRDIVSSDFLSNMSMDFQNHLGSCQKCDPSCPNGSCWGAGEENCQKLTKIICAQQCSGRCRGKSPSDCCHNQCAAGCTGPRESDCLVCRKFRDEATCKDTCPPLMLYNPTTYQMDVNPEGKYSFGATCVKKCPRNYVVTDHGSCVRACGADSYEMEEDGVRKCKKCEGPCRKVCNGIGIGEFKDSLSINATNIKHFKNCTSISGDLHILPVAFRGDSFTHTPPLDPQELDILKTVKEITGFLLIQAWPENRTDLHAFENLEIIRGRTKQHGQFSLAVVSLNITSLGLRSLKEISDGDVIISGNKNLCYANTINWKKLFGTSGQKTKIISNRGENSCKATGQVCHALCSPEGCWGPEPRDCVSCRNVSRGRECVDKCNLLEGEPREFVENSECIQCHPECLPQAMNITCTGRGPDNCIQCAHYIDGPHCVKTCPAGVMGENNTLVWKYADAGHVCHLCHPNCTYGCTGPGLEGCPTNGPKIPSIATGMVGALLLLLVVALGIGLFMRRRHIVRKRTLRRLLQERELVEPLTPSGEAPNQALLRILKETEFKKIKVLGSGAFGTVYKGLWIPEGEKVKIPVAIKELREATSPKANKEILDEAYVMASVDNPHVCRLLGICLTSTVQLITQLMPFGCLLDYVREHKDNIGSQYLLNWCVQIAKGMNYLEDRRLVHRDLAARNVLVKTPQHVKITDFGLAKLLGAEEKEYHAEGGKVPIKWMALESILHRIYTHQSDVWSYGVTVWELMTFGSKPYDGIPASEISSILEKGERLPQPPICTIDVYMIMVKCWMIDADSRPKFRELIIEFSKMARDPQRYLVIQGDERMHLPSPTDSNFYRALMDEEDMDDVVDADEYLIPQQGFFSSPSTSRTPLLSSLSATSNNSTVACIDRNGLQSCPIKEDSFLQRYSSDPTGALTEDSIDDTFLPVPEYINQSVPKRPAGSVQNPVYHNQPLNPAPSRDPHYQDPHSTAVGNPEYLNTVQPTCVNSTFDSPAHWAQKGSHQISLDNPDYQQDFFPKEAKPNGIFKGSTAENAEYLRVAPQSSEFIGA
Torsin-1A-interacting protein 1 (Homo sapiens), sequence (Q5JTV8 whole entry, looked up): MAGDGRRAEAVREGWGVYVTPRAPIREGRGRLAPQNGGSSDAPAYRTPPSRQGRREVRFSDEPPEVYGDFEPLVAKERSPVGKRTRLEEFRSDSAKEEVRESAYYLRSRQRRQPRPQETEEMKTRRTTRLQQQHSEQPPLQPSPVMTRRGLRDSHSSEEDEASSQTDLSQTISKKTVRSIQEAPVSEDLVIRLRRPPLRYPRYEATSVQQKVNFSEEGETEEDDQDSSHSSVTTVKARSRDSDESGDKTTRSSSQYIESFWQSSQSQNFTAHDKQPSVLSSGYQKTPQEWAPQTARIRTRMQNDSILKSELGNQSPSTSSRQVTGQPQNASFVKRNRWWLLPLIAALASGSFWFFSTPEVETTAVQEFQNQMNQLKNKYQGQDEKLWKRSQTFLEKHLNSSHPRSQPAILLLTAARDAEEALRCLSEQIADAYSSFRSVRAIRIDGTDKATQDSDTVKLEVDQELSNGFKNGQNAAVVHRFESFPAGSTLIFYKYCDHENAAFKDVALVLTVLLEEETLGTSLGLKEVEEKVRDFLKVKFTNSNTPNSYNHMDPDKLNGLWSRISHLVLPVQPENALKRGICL
Follistatin-related protein 3 (Homo sapiens), sequence (O95633 whole entry, looked up): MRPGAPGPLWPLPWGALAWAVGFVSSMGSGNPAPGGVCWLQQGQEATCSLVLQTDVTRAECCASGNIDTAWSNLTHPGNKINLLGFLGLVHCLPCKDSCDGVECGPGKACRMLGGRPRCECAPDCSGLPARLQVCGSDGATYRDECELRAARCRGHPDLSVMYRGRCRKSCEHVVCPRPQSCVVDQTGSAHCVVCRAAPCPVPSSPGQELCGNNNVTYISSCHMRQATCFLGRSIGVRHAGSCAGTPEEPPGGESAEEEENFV

| SMILES | composite z-score [1] | composite z-score [2] | composite z-score [3] | z-score [4] | composite z-score [5] | composite z-score [6] | composite z-score [7] | composite z-score [8] | composite z-score [9] | composite z-score [10] | composite z-score [11] | z-score [12] | composite z-score [13] | composite z-score [14] | composite z-score [15] | composite z-score [16] | composite z-score [17] | composite z-score [18] | composite z-score [19] | composite z-score [20] |
| --- | --- | --- | --- | --- | --- | --- | --- | --- | --- | --- | --- | --- | --- | --- | --- | --- | --- | --- | --- | --- |
| COc1ccc(C(O)C2C=CC3C(=O)N(Cc4ccccc4)C(=O)C3N2n2cnnc2)c2ccccc12 (stereo not given) | 1.83 | -0.0611 | 0.873 | -0.781 (inactive) | -1.12 | 0.233 | -1.17 | 0.127 | -1.45 | 0.48 | 1.52 | -0.6 | -1.55 | 0.0664 | -0.269 | -0.12 | -0.195 | 0.657 | 1.2 | -0.438 |
| CCOC(=O)C1=C[C@@H](c2ccccc2)N(S(=O)(=O)c2ccc(C)cc2)[C@H]1c1cccc(Cl)c1 | 0.937 | 1.09 | 1.17 | -0.355 (inactive) | 0.839 | 1.27 | 0.448 | 1.17 | -0.0943 | -0.249 | 0.242 | -1.81 | -0.0476 | 1.64 | 0.999 | 0.027 | -0.0289 | 0.568 | 2.5 | 2.25 |
| CO[C@H]1O[C@H](CO)[C@@H](OC(=O)Nc2ccccc2-c2ccccc2)[C@H](OC(=O)Nc2ccc3c(c2)OCO3)[C@@H]1OC(=O)Nc1ccc2c(c1)OCO2 | 1.32 | 0.198 | 0.679 | -1.14 (inactive) | 1.05 | 1.34 | 0.0757 | 1.44 | 0.279 | 0.691 | 1.49 | -0.841 | 0.0086 | 1.24 | -0.499 | 0.0244 | 0.232 | 1.21 | 0.541 | 1.01 |
| C=CC[C@@]1(C(=O)O)N=C(c2ccc(OCCCO)cc2)O[C@@H]1c1ccccc1 | 1.96 | -0.2 | 0.584 | -0.701 (inactive) | -0.21 | 1.06 | -1.9 | -1.15 | -0.659 | -0.361 | 1.35 | 0.0165 | -1.5 | -0.815 | -1.41 | 0.499 | 0.265 | 2.02 | 4.53 | 2.51 |
| CCCC=C(CCC)[C@@H](NP(=O)(c1ccccc1)c1ccccc1)c1ccc(C(F)(F)F)cc1 | -1.78 | 0.578 | 0.333 | -0.139 (inactive) | 0.0142 | 0.734 | -0.0267 | -0.354 | -0.15 | 0.589 | 1.13 | -0.475 | 0.0293 | 0.0848 | -0.33 | 0.474 | 0.135 | -0.301 | 0.145 | 0.109 |
| COCCCNC(=O)[C@]1(Cc2ccccc2CN=[N+]=[N-])N=C(c2ccc(OCCCO)cc2)O[C@@H]1c1ccccc1 | 0.465 | 0.383 | 0.775 | -0.697 (inactive) | 0.573 | 0.778 | -0.251 | 0.317 | -0.817 | 0.493 | 1.4 | -3.18 | -0.369 | 0.486 | 0.0518 | 0.0519 | -0.279 | -0.225 | 1 | 0.543 |
| CC1CC/C=C\[C@H]2OC34C=CCN(c5ccc6ccccc6c5)C(=O)[C@H]3N(C(CO)C(C)C)C(=O)[C@@H]4C2C(=O)O1 (stereo not given in full) | 0.675 | -0.305 | 0.623 | 6.6e-05 (inactive) | -0.209 | -0.176 | -0.56 | -0.163 | -0.495 | 1.2 | -0.546 | -0.957 | -0.854 | -0.822 | -0.419 | -0.169 | -0.164 | -0.267 | -0.203 | 0.462 |
| CN1C(=O)C2C(C1=O)C1C=C(c3ccc(CO)cc3)C2C(c2cccs2)N1Cc1cccc(OC(F)(F)F)c1 (stereo not given) | 1.06 | 0.0564 | -0.137 | -0.243 (inactive) | 1.07 | 1.27 | 0.0302 | 1.17 | 0.483 | 0.614 | 1.4 | -1.3 | 0.526 | 1.1 | 0.334 | 0.0077 | -0.0749 | -0.251 | 0.291 | 1.43 |
| CC(C)C(CO)N1C(=O)[C@]2(C)C3C(=O)OCCC/C=C\[C@H]3OC23C=CCN(c2ccc(Cl)cc2)C(=O)[C@@H]13 (stereo not given in full) | 1.11 | -0.095 | 0.38 | 0.242 (inactive) | -0.382 | -0.028 | -0.599 | -0.518 | -0.821 | 0.717 | 0.964 | 0.344 | -1.03 | -0.224 | -0.193 | -0.131 | -0.138 | 0.563 | -0.0952 | -0.28 |
| C[C@]12C(=O)N(CCCCCCO)[C@@H]3C(=O)N(c4ccc(Cl)cc4)CC=CC31O[C@@H]1/C=C\CCCOC(=O)C12 (stereo not given in full) | 1.93 | -0.134 | 0.391 | -1.54 (inactive) | -0.188 | -0.431 | -0.506 | -0.394 | -0.742 | 1.05 | -0.358 | -0.67 | -1 | -0.821 | -0.559 | 0.0297 | -0.0813 | 0.782 | 0.121 | -0.0604 |
| CCOC(=O)C1=CC[C@@H](c2cc(Cl)ccc2Cl)N(S(=O)(=O)c2ccc(C)cc2)[C@H]1c1ccc(OC)cc1 | 0.391 | 0.987 | 1.13 | -0.381 (inactive) | 0.462 | -0.239 | -0.36 | -0.0732 | -0.295 | 1.56 | -0.157 | -2.23 | -0.658 | 0.379 | 0.379 | 0.374 | 0.898 | -0.412 | 0.417 | -0.369 |
